Compound activity as filed in PubChem BioAssay.
Marburg entry inh – blocks Marburg virus binding to or entry into cells. Marburg virus pseudotyped entry inhibition, cell reporter. Potency, µM (doses to about 37.8 µM), without a hit: top-dose activity change, negative = inhibition, actives largely listed as inhibitors. 300,000 tested, 1.8% active. AID 540276; calls by dose curve; tested in HEK293 cells; note: potency is the fitted concentration of half-maximal effect
Vaccinia mCherry – vaccinia inhibition (mCherry reporter) | Vaccinia virus mCherry reporter infection, fluorescence | Potency, µM (highest dose often 36.5 µM), for inactives: at the highest dose activity change, negative = inhibition, actives largely listed as inhibitors | 310,000 tested, 0.63% active; calls by dose curve; tested in A549 cells; note: potency is the fitted concentration of half-maximal effect; nearly all actives have a fitted effect of over 35% in size
Vaccinia Venus – vaccinia inhibition (Venus reporter); Vaccinia virus Venus reporter expression, fluorescence; Potency, µM (doses to about 36.5 µM), inactives show at the top dose activity change, negative = inhibition, usual class: inhibitors; 330,000 tested, 0.46% active; AID 720580; calls by dose curve; tested in A549 cells; note: potency is the fitted concentration of half-maximal effect; nearly all actives have a fitted effect of over 30% in size
Lassa entry inh – blocks Lassa virus binding to or entry into cells; Lassa virus pseudotype entry inhibition, cell reporter; Potency, µM (highest dose often 37.9 µM), inactives show at the top dose activity change, negative = inhibition, most hits filed as inhibitors; 300,000 tested, 1.2% active; AID 540256; calls by dose curve; tested in HEK293 cells; note: potency is the fitted concentration of half-maximal effect; nearly all actives have a fitted effect of over 50% in size
HCV inh – inhibitors of hepatitis C virus infection | Huh7.5.1 HCVcc-Cre infection, luciferase reporter, 44 h | Potency, µM (series often up to 41.8 µM), without a hit: at the top dose activity change, negative = inhibition, hits mostly inhibitors | 340,000 tested, 3.4% active | AID 651820; active = well fitted inhibition curve with a large enough effect; inconclusive = small, poorly fitted or top-dose-only effect, or another doubt; inactive = no such curve, though single readings can be large or run the other way; note: potency is the fitted concentration of half-maximal effect
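1,000 cells/well; 4 h culture; + compound; + HCVcc-Cre (~0.5 moi); 44 h; luciferase substrate, RT 15 min; read 15 sec.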
HCMV inh – inhibitors of human cytomegalovirus; HFF cells, HCMV-luciferase reporter, 72 h; stronger effect = lower value; activity change, negative = inhibition, % at 57.5 µM; 410,000 tested, 4.5% active; AID 1259415; in the data active = activity change below about -60%; inconclusive = no clear call, values can overlap the other calls; inactive = above about -39%
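After 16 h attachment at 37C, HFF cells received test compound and HCMV-luciferase (1 PFU/cell); reporter luminescence read 72 h later, data normalized against buffer-only and known inhibitor Salinomycin.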
Starred values were filed as active, the others as inactive; i = inactive; ? = inconclusive; / = no result shown; [ ] = remark or other dose. The list is not random: actives were taken first. Their share in the collection is about 7.8%. % is set by controls: 0 for no effect and ±100 for the full control effect.

SMILES	Marburg entry inh	Vaccinia mCherry	Vaccinia Venus	Lassa entry inh	HCV inh	HCMV inh
COc1ccc(CCNC2=C(Cl)C(=O)N(CCc3ccccc3)C2=O)cc1OC	?	-17%	-15%	-26%	13µM*	-15
Cc1ccccc1C(=O)Nc1nc(-c2ccc(Br)cc2)ns1	-2%[46.1 µM]	?	?	3%[46.1 µM]	/	-95*
Brc1ccc(/C=N/Nc2ccc3ccccc3n2)cc1	-20%	-17%	-8%	?	12%	133
COc1ccc(NS(=O)(=O)c2cccc(C(=O)NNC(=O)COc3ccccc3)c2)cc1	?	i	-17%	-4%	2%	8
COc1ccc(OC)c(-c2cc(C(=O)Nc3c(C)nn(Cc4ccccc4)c3C)no2)c1	?	?	?	?	?	-28
Cn1nc(C(F)(F)F)cc1Oc1ncc(C(F)(F)F)cc1Cl	12%[14.2 µM]	-13%	-2%	7%	-13%	-62*
CCCCCNC(=O)c1c[nH]c2ccc(S(=O)(=O)N3CCC(C)CC3)cc2c1=O	/	?	-22%	-7%[46.1 µM]	/	9
CC(C)(C)c1ccc(CC(=O)N2CCC2(C)C(=O)Nc2cnc3ccccc3c2)cc1 (stereo not given)	/	11%	-10%	/	/	?
COc1ccc(C(=O)Cn2cc[n+](C)c2)cc1	-24%	-27%	-17%	-28%	11µM*	-8
O=C(O)c1ccccc1Nc1ccc([N+](=O)[O-])cc1	0.5µM*	?	23%	1.1µM*	-8%	?
CCN1C(=O)NC(c2cccc(F)c2)C(C(=O)OC)=C1C (stereo not given)	19%[14.2 µM]	/	/	/	/	/
CCOC(=O)c1ccc(N2C(=O)c3n[nH]c(C)c3C2c2ccc(OCC)cc2)cc1 (stereo not given)	?	-21%	-11%	?	/	-76*
CCn1nc(C)cc1C(=O)Sc1ccc(Cl)cc1Cl	2%[46.1 µM]	-22%[7.34 µM]	-17%[7.34 µM]	15%	3%	-108*
O=C(NC(=S)Nc1cnc2ccccc2c1)c1ccccc1	/	/	/	/	14%	-13
COCC=CC1=CC2=CC(=O)C(C)(OC(=O)c3cnc4ccccc4n3)C(=O)C2=CN1Cc1ccc(OC)cc1 (stereo not given)	-2%[14.2 µM]	/	/	/	/	/
O=[N+]([O-])c1ccc(NCCc2ccccc2)c(Br)c1	/	-2%	-16%	/	?	36
C=CC(=O)Nc1cccc(Oc2ccnc(Nc3ccc(N4CCN(C)CC4)cc3)n2)c1	0%	?	3.5µM*	/	-21%	-21
CCCCOc1nc2ccccc2nc1[C@H](C#N)C(=O)NC1CCCCC1	16%	/	/	/	/	/
CN(CC(=O)Nc1ccc(F)cc1)C(=O)c1ccncc1	-1%[46.1 µM]	-16%	-8%	14%[46.1 µM]	9%	-72*
COc1ccc(CCn2nnnc2C2(c3ccc(C)cc3)CC2)cc1	-5%	/	/	-21%	/	/
CCCCOCCCNC(=O)C[C@@H]1C[C@@]2(C(=O)OCC)CCC=C2N(Cc2ccc(Cl)cc2Cl)C1=O	/	-23%	-21%	/	/	-6
COC(=O)Cn1c(=NC(=O)c2nc3ccccc3s2)sc2cc(S(N)(=O)=O)ccc21	13%	-1%	-8%	0%	?	-89*
CCOc1cc(C2c3c(-c4ccccc4O)n[nH]c3C(=O)N2Cc2cccnc2)ccc1O (stereo not given)	24%[46.1 µM]	-8%	-7%	-23%[46.1 µM]	/	8
COc1ccc2cc(C(=O)C3CCCN(Cc4cnc(N5CCOCC5)s4)C3)ccc2c1 (stereo not given)	?	?	-21%	-29%[46.1 µM]	?	-65*
CCOC(=O)C1=C(c2ccccc2)c2ccccc2N(S(=O)(=O)C(F)(F)F)C1C(=O)OCC (stereo not given)	/	-28%	0%	/	2.8µM*	-16
CN1CCC(OC(=O)c2ccc(Br)cc2)CC1	1%	/	/	3%	-23%	11
Cc1nn(C)c(C)c1NS(=O)(=O)c1ccc(N2CCCC2=O)cc1	?	?	-30%	?	?	-62*
CN1CCN(Cc2c(O)ccc3occ(C(=O)c4ccccc4)c23)CC1	?	/	/	-25%	?	14
COc1ccccc1OCC(=O)N(Cc1ccc(Cl)cc1)CC1CCCO1 (stereo not given)	5%[46.1 µM]	-8%	-6%	-18%[46.1 µM]	/	-17
CC(=O)CSc1nc2c(c(=O)[nH]c(=O)n2C)n1Cc1cccc(Br)c1	-15%[46.1 µM]	-15%	?	-16%[46.1 µM]	13µM*	229
